Type in all cases: functional
The target of test [1] is Solute carrier family 2, facilitated glucose transporter member 1 (Homo sapiens) (UniProt P11166). The test can be described thus: ST_JUDE_LEISH: Cytotoxicity at 2uM final concentration against transgenic Leishmania Mexicana promastigotes LmGLUT1 that are glucose transport deficient and complemented with the human glucose transporter GLUT1. Activity is measured by DNA content using SYBR green in vitro.

Test [2] deals with Hexose transporter 1 (Plasmodium falciparum) (UniProt O97467). The test can be described thus: ST_JUDE_LEISH: Cytotoxicity at 2uM final concentration against transgenic Leishmania Mexicana promastigotes LmPfHT that are glucose transport deficient and complemented with the Plasmodium falciparum hexose transporter. Activity is measured by DNA content using SYBR green in vitro.
Test [3] addresses Glucose transporter (Leishmania mexicana) (UniProt O61059). The test can be described thus: ST_JUDE_LEISH: Cytotoxicity at 2uM final concentration against transgenic Leishmania Mexicana promastigotes LmGT2 that are glucose transport deficient and complemented with the L. Mexicana glucose transporter 2. Activity is measured by DNA content using SYBR green in vitro.

Solute carrier family 2, facilitated glucose transporter member 1 (Homo sapiens), sequence (P11166 whole entry): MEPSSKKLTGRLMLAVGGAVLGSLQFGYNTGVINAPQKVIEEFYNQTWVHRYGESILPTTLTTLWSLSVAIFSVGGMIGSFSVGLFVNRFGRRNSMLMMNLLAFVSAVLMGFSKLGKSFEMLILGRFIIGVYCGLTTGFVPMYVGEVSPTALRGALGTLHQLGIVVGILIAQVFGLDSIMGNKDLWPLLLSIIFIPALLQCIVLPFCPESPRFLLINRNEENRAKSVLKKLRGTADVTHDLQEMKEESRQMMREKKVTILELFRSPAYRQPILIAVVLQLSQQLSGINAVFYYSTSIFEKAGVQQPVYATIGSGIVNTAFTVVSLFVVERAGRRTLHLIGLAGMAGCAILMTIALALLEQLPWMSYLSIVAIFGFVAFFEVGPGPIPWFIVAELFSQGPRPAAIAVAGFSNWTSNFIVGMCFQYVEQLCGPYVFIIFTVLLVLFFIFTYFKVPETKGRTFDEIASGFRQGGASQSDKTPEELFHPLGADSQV

As usually defined, the inhibition is the relative decrease from the control value, in per cent. Regarding `CC(=NNc1nc2ccccc2s1)c1ccccn1`, the inhibition in test [1] came to 7.41%; in test [2] it was 17.9%; in test [3] it was 3.21%.
The corresponding values for `CC(=O)c1cccc(NC(=O)c2ccc(Cl)c(S(=O)(=O)N3CCc4ccccc43)c2)c1` are 12.1%, 11.9% and 12%.
The like results for `N#Cc1ccc2[nH]c(-c3cc(-c4cccc(F)c4)cnc3N)nc2c1` were, in that order, 6.56%, 7.71% and 3.77%.
Take `COc1cc2c(cc1OCCN1CCC(N3CCCCC3)CC1)N(C(=O)/C=C/c1ccccc1Cl)CC2`: the inhibition turned out to be 0.24% in test [1], 1.79% in test [2] and 1.83% in test [3].
In the case of `CN(C)CCCNc1ccnc2cc(Cl)ccc12`, the inhibition is 1.15% in test [1], 0.62% in test [2] and -1.76% in test [3].
Take `COc1ccc2nc3cc(Cl)ccc3c(Nc3ccc(Oc4ccc(Nc5c6ccc(Cl)cc6nc6ccc(OC)cc56)cc4)cc3)c2c1`: the inhibition in test [1] stood at 1.15%; in test [2], 1.19%; in test [3] it was 1.3%.
The like results for `COCCOC(=O)C(=O)c1c(-c2ccccc2)c(-c2ccc(OC)c(OC)c2)c2c3cc(OC)c(OC)cc3ccn12` were, in that order, 4.89%, 2.7% and 1.72%.
The like results for `CC12CCC(=O)N1C(C(=O)Nc1cccc(C(=O)Nc3cccc(C(F)(F)F)c3)c1)CS2` (stereo not given) were, in that order, 5.52%, 6.47% and 6.41%.
The corresponding values for `COc1ccc(CC(=O)NC(CCCN2CCC3(CC2)OCc2ccccc23)c2ccc(Cl)c(Cl)c2)cc1` (stereo not given) are 1.2%, 2.18% and -0.29%.
As for `N#Cc1ccc2c(c1)CCN(CCC1CCC(NC(=O)/C=C/c3cccc4cc[nH]c34)CC1)CC2` (stereo not given), the inhibition in test [1] was determined as 8.95%; in test [2], 9.87%; in test [3], 3.01%.
`CC(C)CCCC(C)NC[C@@H](O)[C@H](Cc1ccccc1)NC(=O)c1cc(N2CCCC2=O)cc(N(c2ccccc2)S(C)(=O)=O)c1` (stereo not given in full): the inhibition in test [1] amounted to 1.85%; in test [2], 2.61%; in test [3], 1.65%.
Take `COc1cc(F)c2ncc(Cl)c(CCN3CCC(NCc4ccc5c(n4)NC(=O)CO5)CC3)c2c1`: the inhibition is 3.28% in test [1], 4.15% in test [2] and -1.5% in test [3].
`Cc1ccc2nc(C)cc(N/N=C/c3ccc([N+](=O)[O-])o3)c2c1`: the inhibition turned out to be 14.9% in test [1], 12.8% in test [2] and 9.98% in test [3].
The like results for `N#Cc1ccc(-c2ccc(C(=O)NCCCCN3CCC(c4nc5ccccc5[nH]4)CC3)cc2)cc1` were, in that order, 2.16%, 2.21% and 2.69%.
For the compound `Cc1cc(NC(=O)NCCN2CCC(NS(=O)(=O)c3ccc(C(F)(F)F)cc3)C2)c2ccccc2n1` (stereo not given), the inhibition in test [1] worked out at 11.8%; in test [2], 11.8%; in test [3], 7.4%.
On to `Clc1ccc(CNCCCCCCCNCc2ccc(Cl)c(Cl)c2)cc1Cl`, for which the inhibition in test [1] is -1.86%; in test [2] it was -1.24%; in test [3] it was -0.86%.
The like results for `CCc1cccc(C)c1-n1nc(-c2cc(C(C)(C)C)oc2C)cc1N` were, in that order, 2.34%, 1.75% and 0.33%.
The corresponding values for `N[C@@H](Cc1cc(I)c(Oc2ccc(O)c(C(=O)O)c2)c(I)c1)C(=O)O` are 3.18%, 3.91% and 3.61%.
The like results for `COc1cc2c(C3CCN(CC4CCC(NC(=O)/C=C/c5ccc(Cl)c(Cl)c5)CC4)CC3)c[nH]c2cn1` (stereo not given) were, in that order, 9.19%, 8.02% and 7.96%.
As to `CC(=O)Nc1ccc2[nH]cc(C3CCN(CCC4CCN(C(=O)/C=C/c5ccc(Cl)c(Cl)c5)CC4)CC3)c2n1`, the inhibition was 0.57% in test [1], 0.67% in test [2] and -1.33% in test [3].
With `Cc1ccc(-c2nc3cc(NC(=O)c4ccc([N+](=O)[O-])o4)ccc3o2)cc1Cl`, the inhibition in test [1] is 77%; in test [2] it was 85.3%; in test [3] it was 68.1%.
The corresponding values for `O=C(Nc1ccc(C(=O)N2CCN(CCN3CCN(c4cccc(C(F)(F)F)c4)CC3)CC2)cc1)c1ccc(OC(F)(F)F)cc1` are -1.35%, 0.14% and -2.39%.
The like results for `CC1(C)NC(N)=NC(=N)N1OCCSc1ccc(Cl)c(Cl)c1` were, in that order, 5.92%, 7.48% and 9.66%.
Regarding `COc1ccccc1CCNc1nc(C)cc(N[C@@H](CC(C)C)C(=O)NCc2cccs2)n1`, the inhibition in test [1] stood at 6.71%; in test [2] it was 5.41%; in test [3], 4.04%.
The corresponding values for `CC(C)CCn1c(Sc2ccc(C#N)c([N+](=O)[O-])c2)nnc1-c1ccc(Cl)cc1` are 10.1%, 9.73% and 4.99%.
Take `CN(C)CCCOc1ccc(-c2csc(NC(=N)NCc3ccccc3)n2)cc1`: the inhibition was 1.32% in test [1], 6.08% in test [2] and 3.86% in test [3].
The like results for `COc1cc2nc(NCCc3ccccc3)nc(NCc3cnn(C)c3C)c2cc1OC` were, in that order, 9.47%, 8.36% and 7.1%.
Consider `CC(C)CC(=O)N(Cc1ccc(-c2ccc(CNC3Cc4ccccc4C3)cc2)cc1)C1CCNCC1`, for which the inhibition came out at 8.37% in test [1], 5.79% in test [2] and 10.6% in test [3].
The like results for `COc1ccc2nccc([C@@H](O)CN3CCC(NCc4ccc5c(c4)NC(=O)CS5)CC3)c2n1` were, in that order, 0.52%, 2.86% and -3.81%.
On to `COc1cc(NC(=O)N2CCOC(CCN3CCC4(CCc5ccccc54)CC3)(c3ccc(Cl)c(Cl)c3)C2)cc(OC)c1OC` (stereo not given), for which the inhibition is 18.1% in test [1], 15.1% in test [2] and 14.1% in test [3].
The like results for `Cn1cncc1C(=O)Nc1ccc(-c2cccc(-c3nc4cc(C(F)(F)F)ccc4[nH]3)c2)cc1` were, in that order, 1.53%, 1.11% and 2.32%.
Consider `O=C(O[C@@H]1CN[C@H](C#Cc2cc3ncnc(Nc4ccc5c(cnn5Cc5cccc(F)c5)c4)c3s2)C1)N1CCCC1`, for which the values for the inhibition in test [1], in test [2] and in test [3] were 1.37%, 0.19% and -1.8%, respectively.
The like results for `N#Cc1ccc2[nH]c(-c3ccccc3)nc2c1` were, in that order, 7.3%, 6.06% and 5.78%.
The corresponding values for `O=C(Nc1ccccc1)N(Cc1cccc(-c2ccc(CNCCc3ccccc3)cc2)c1)C1CCN(Cc2ccccc2)CC1` are 0.46%, -0.56% and 0.13%.
Take `CC(C)C(NC(=O)c1c(F)cccc1F)C(=O)Nc1ccc(Cc2nc3ccccc3s2)cc1` (stereo not given): the inhibition in test [1] is -1.47%; in test [2] it was 2.55%; in test [3], 1.42%.
